Screening results from PubChem BioAssay.
POLK inh: inhibitors of human DNA polymerase kappa; AID 588579; Potency, µM (top dose mostly 107 µM), hits mostly inhibitors; purified Pol kappa, fluorescent DNA synthesis assay, 10 min; 400,000 tested, 0.53% active
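Here, compound and 10 nM enzyme are combined for 15 min at room temperature; adding 50 nM substrate (final) starts DNA synthesis, tracked by fluorescence at 0 and 10 min against buffer-only wells.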
POLB inh: DNA polymerase beta (human) inhibition. Pol beta primer extension/strand displacement, fluorescence kinetic. 340,000 tested, 1.3% active. Potency, µM (series often up to 114 µM), actives largely listed as inhibitors
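Homogeneous kinetic assay of primer extension and strand displacement by 10 nM Pol beta, preincubated 15 min at room temperature with compound before 50 nM substrate (final) was added. Read at 0 and 10 min; four-parameter Hill fit.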
Pol eta inh: blocks human DNA polymerase eta activity. 390,000 tested, 1.2% active. recombinant Pol eta, fluorescent DNA replication assay. Potency, µM (series often up to 114 µM), most hits filed as inhibitors. Q9Y253
Target sequence (Q9Y253 whole entry, looked up): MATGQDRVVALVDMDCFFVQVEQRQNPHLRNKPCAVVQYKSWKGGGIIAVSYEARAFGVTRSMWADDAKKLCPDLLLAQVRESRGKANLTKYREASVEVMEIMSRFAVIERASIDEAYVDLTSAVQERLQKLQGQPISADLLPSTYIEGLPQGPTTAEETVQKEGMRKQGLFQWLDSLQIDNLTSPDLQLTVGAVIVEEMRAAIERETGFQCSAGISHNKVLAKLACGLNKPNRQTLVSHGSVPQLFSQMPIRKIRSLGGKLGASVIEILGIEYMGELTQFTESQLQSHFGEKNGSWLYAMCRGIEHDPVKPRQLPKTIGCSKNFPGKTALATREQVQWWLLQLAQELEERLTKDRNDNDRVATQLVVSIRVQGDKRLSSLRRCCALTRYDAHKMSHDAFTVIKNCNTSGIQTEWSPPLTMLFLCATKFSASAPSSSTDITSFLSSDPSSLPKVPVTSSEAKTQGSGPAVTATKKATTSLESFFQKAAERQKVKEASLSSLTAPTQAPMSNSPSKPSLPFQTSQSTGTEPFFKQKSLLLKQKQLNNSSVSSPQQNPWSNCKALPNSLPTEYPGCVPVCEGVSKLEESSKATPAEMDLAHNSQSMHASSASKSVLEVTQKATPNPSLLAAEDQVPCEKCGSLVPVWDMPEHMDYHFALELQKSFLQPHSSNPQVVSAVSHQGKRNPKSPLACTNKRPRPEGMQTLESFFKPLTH
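Fluorescent replication assay: 50 nM final substrate added after a 15 min room-temperature compound preincubation with 10 nM enzyme. Signal taken at 0 min and again at 10 min.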
FEN1 inh: human FEN1 inhibition; 390,000 tested, 0.35% active; Recombinant FEN1 flap cleavage, fluorescence, 15 min; Potency, µM (top dose mostly 114 µM), most hits filed as inhibitors; note: nearly all actives have a fitted effect of over 65% in size
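Quantitative HTS format: each compound was titrated, incubated with 10 nM nuclease for 15 min at room temperature, then challenged with flap substrate at 50 nM final. Signal change over 15 min gave concentration–effect curves.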
WRN inhibitor: WRN helicase (human) inhibition; 360,000 tested, 0.46% active; WRN helicase unwinding, fluorescent forked duplex, kinetic; AID 651768; Potency, µM (series often up to 114 µM), most hits filed as inhibitors; Q14191; note: nearly all actives have a fitted effect of over 55% in size
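Kinetic fluorescence helicase assay: unwinding of a quenched forked DNA duplex (100 nM final) with 2 mM ATP final raises red fluorescence (525/598 nm). Compounds sat 15 min at room temperature with 20 nM WRN beforehand.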
Pol iota inh: inhibitors of human DNA polymerase iota; Potency, µM (doses to about 115 µM), usual class: inhibitors; 390,000 tested, 1% active; Q9UNA4; Pol iota fluorescent replication assay, 10 min
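Pol iota at 10 nM preincubated 15 min with compounds at room temperature; reaction started with fluorescent substrate, 50 nM final. Fluorescence read kinetically at 0 and 10 min; buffer-only wells as negative control.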
Hits are given with their value; 0 = inactive; ? = inconclusive; - = no result shown; [ ] = another dose, or the depositor's remark. Hits are enriched below; roughly 2.4% of the tested compounds scored in any of these assays. Calls come from the whole dose curve; as a rule, active = well fitted curve in the direction sought with a large enough effect; inconclusive = small, poorly fitted or top-dose-only effect, or another doubt; inactive = no such curve, though single readings can be large; an effect the other way counts as inactive or inconclusive.

SMILES	POLK inh	POLB inh	Pol eta inh	FEN1 inh	WRN inhibitor	Pol iota inh
Cc1cc(N(C)C)ccc1[N+](=O)[O-]	0	0	0	0	0	0
O=C(OCc1cc(=O)n2nc(-c3cccs3)sc2n1)c1cccc(Cl)c1	0	40µM	0	0	-	?
CCOC(=O)c1[nH]c(C)c(C(=O)Nc2ccccc2F)c1C	0	0	25.1µM	0	0	0
CCc1ccc(-n2nnc(-c3nsc(NC(=O)c4ccccc4Cl)n3)c2C)cc1	0	?	0	0	-	0
CC(C)NC(=O)C(=O)Nc1cc2c3c(c1)CCC(=O)N3CCC2	0	0	0	0	0	0
NS(=O)(=O)c1ccc(NS(=O)(=O)c2ccc(NC(=O)c3ccc(-c4ccccc4)cc3)cc2)cc1	?	?	?	?	?	56.2µM
Cc1ccc(-c2cc(C(F)(F)F)n3nc(-c4cccc(Br)c4)cc3n2)cc1	?	0	0	0	-	89µM
CCc1ccc(CNc2ccc(O)cc2)cc1	0	?	25.1µM	0	44.7µM	2.82µM
CS(=O)(=O)c1ccc2nc(NC(=O)Nc3ccc(Cl)c(Cl)c3)sc2c1	0	0	0	0	0	0
COc1ccc(-n2c(SCC(=O)NCc3ccco3)nc3sc4c(c3c2=O)CCN(C)C4)cc1	0	?	?	0	0[11.6 µM]	32µM
COc1cc(C(c2c(C)[nH][nH]c2=O)c2c(C)[nH][nH]c2=O)cc(OC)c1OC	0	0	0	0	0	8.9µM
O=C(N/N=C/c1cc(Cl)cc([N+](=O)[O-])c1O)c1cc(-c2ccccn2)nc2ccccc12	0	0	79µM	0	0	0
COc1cccc(NC(=O)CNCc2ccccc2)c1	0	0	0	0	0	0
COc1ccc(-n2c(Cc3cccn3C)nnc2SCC(=O)NCc2ccc(F)cc2)cc1	0	0	0	0	0	0
COc1ccc(-c2csc(Nc3ccc(S(=O)(=O)Nc4cc(C)on4)cc3)n2)cc1C	0	?	89.1µM	0	0	0
Cc1cc2nc(CO)[nH]c2cc1C	0	0	0	0	0	0
CCNC(=O)CC1C(=O)N(c2ccc(F)cc2)C(=O)N1Cc1ccc(OC)cc1 (centres undefined)	0	0	0	0	0	0
O=S(=O)(c1ccc2nc(Nc3ccc(Br)cc3F)ccc2c1)N1CCCCC1	0	0	0	0	-	0
O=C(Nc1ccc2nc(-c3cccnc3)[nH]c2c1)C1CCCCC1	0	0	0	0	0	0
CC(=O)NC1C(=O)N(CCN2CCOCC2)c2ccc(C)cc21 (centres undefined)	0	?	25.1µM	?	0	0
CCC(C)NC(=O)C1(C)CCC(=O)N1Cc1ccccc1OC (centres undefined)	0	0	0	0	0	0
COc1ccc(OC)c(/C=C2\Oc3cc(OCC(=O)N4CCC[C@H]4C(=O)O)ccc3C2=O)c1	0	0	0	?	0	?
CCOc1ccc2nc(SCC(=O)NC(=O)NCc3ccco3)sc2c1	0	0	0	0	0	0
O=C(NC1CCCCC1)/C(=C/c1ccc(Cl)cc1)NC(=O)c1ccccc1	0	0	0	0	-	0
c1csc(Cc2nn3c(-c4ccncc4)nnc3s2)c1	40µM	32µM	?	?	?	20µM
SMILES	POLK inh	POLB inh	Pol eta inh	FEN1 inh	WRN inhibitor	Pol iota inh
CCCCCCOC(=O)CCc1c(C)nc(N)[nH]c1=O	0	0	0	0	0	0
CCOc1cc(CNc2cccc3ccccc23)cc(Br)c1OCC(=O)NC(C)(C)C	0	79.4µM	0	0	0	0
Cc1ccc(C(C(=O)NC(C)(C)C)N(C(=O)c2csnn2)c2ccccc2F)o1 (centres undefined)	0	0	0	0	0	0
CCN(CC)C(=O)CC(c1ccc2c(c1)OCO2)c1c(OC)cc(OC)c2ccc(=O)oc12 (centres undefined)	79µM	50µM	35µM	0	0	89µM
O=C(NCCCN1CCN(c2ccc(F)cc2)CC1)NC12CC3CC(CC(C3)C1)C2	0	0	0	0	0	0
CCN(CC)c1ccc(C(=C2C=CC(=[N+](CC)CC)C=C2)c2ccccc2)cc1	0	-	0	0	45µM	0
COc1cccc(O)c1O	3.2µM	-	-	-	-	-
Cc1ccc(Cn2c(C(C)Nc3nc(-c4ccc(C)cc4)cs3)nc3cc(Cl)c(Cl)cc32)cc1 (centres undefined)	0	32µM	0	0	?	0
CN(C)c1ccc(/C=C/c2ncnc3ccccc23)cc1	?	-	-	?	-	40µM
Cc1nn(CCCC(=O)NCc2ccccc2)c(=O)c2c1sc1ccccc12	?	79µM	-	?	-	?
CC[N+](CC)(CC)c1ccc(/C=C/c2ccc3ccccc3n2)cc1	45µM	-	-	40µM	-	0
CCOc1ccccc1CNc1ccc(O)cc1	0	0	50.1µM	0	0	7.08µM
C=CCN1C(=O)/C(=C/c2ccc(OCC(=O)O)cc2)S/C1=N/c1nccs1	0	?	?	0	0	89µM
O=C(NNC1=Nc2ccccc2SC1)c1ccccc1F	0	0	0	0	0	0
CCCOc1ccc(-c2c(C(=O)N/N=C/C3CC=CCC3)nnn2-c2nonc2N)cc1 (centres undefined)	0	0	0	0	0	0
COc1cc(C(c2c(C)[nH][nH]c2=O)c2c(C)[nH][nH]c2=O)ccc1OS(=O)(=O)c1ccc(C)cc1	0	0	0	0	0	3.5µM
O=C(NCc1ccco1)c1c(Cl)cccc1Cl	-	-	0	-	0	-
O=C(CN(c1ccccc1)S(=O)(=O)c1ccccc1)N/N=C/c1ccc(OC2CSC2)cc1	-	0	-	-	-	-
COc1cc2c(cc1OC)CN(C(=O)C(C)(C)C)CC2	0	0	0	0	0	0
CCCCCCCCCCCCCCCC(=O)OCC(O)C1OC(=O)C(O)=C1O (centres undefined)	14µM	-	-	-	-	-
CCC(C)NC(=O)c1ccc2nc(-c3ccco3)c(-c3ccco3)nc2c1 (centres undefined)	?	-	-	?	-	22.4µM
O=C(c1cc(-c2ccccc2)on1)N1CCCc2ccccc21	0	0	0	0	0	0
NC(=O)COC(=O)c1c2c(nc3ccccc13)CCC2	?	?	35µM	0	0	?
C/C(=N/NC(=O)c1cc2ccccc2cc1O)c1ccco1	?	63.1µM	0	0	0[11.6 µM]	44.7µM
O=C(c1cc(COc2ccc3ncccc3c2)on1)N1CCCC1	0	0	0	0	0	0
CCc1ccccc1OCC(=O)Nc1cccc(S(=O)(=O)N2CCCC2)c1	0	-	0	0	0	0
COCC(=O)Nc1sc2c(c1C(=O)OC)C(C(=O)OC)CC2 (centres undefined)	0	0	0	0	0	0
COc1ccccc1CN1CCC2(CC1)CCN(C(=O)c1ccco1)CC2	0	-	-	-	-	-
